Source: PubChem BioAssay (several laboratories)
sEH act: increases human soluble epoxide hydrolase activity; purified human sEH enzymatic activity, activator screen; activation, % at 2 µM; 91,000 compounds, 0.04% hits; in the data active = activation above about 37%
CYP2C9 inh: blocks human cytochrome P450 2C9 | P11712 | CYP2C9 Supersomes, luciferin-H conversion, luminescence | inhibition, % at 5 µM | 96,000 compounds, 20% hits;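 active = blocking of liver enzyme CYP2C9 beyond about 50% at 5 µM, limit read from the data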
sEH inh: soluble epoxide hydrolase (human) inhibition; P34913; recombinant human sEH enzymatic activity assay; inhibition, % at 2 µM; 91,000 compounds, 0.34% hits; AID 707; in the data active = inhibition above about 80%
CYP2C19 act: cytochrome P450 2C19 (human) activation | activation factor at 5 µM | P33261 | recombinant CYP2C19, luciferin-H EGE luminescence; hits give high values; 0 = fully inhibited enzyme, 1 = untreated enzyme | 96,000 tested, under 10 active;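 active = activation factor of at least 2 at 5 µM in the primary screen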;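 note: 0 = wells with 2.5 mM tranylcypromine and 1 = vehicle-only wells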
Target sequence (P33261 whole entry, looked up): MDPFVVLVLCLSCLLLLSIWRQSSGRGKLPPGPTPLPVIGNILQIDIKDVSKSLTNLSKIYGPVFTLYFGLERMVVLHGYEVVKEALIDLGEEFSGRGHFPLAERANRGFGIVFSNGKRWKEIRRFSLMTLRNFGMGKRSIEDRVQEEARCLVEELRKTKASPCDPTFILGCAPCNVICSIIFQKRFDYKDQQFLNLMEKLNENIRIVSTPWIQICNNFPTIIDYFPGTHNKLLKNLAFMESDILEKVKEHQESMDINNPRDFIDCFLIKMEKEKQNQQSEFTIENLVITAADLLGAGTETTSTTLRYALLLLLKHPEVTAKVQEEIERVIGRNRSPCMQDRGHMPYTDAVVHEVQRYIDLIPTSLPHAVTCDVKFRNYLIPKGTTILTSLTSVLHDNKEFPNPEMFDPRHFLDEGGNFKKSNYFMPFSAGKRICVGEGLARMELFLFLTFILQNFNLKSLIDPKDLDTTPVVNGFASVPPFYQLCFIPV
CYP2C9 act: CYP2C9 (human) activation; P11712; recombinant CYP2C9, luciferin-H conversion, luminescence; hits give high values; factor 1 = untreated enzyme, 0 = blocked; activation factor at 5 µM; 96,000 compounds, 1.4% hits;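 active = activation factor of 2 or more for CYP2C9 at a 5 µM dose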;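 note: 0 = sulfaphenazole-blocked wells and 1 = vehicle-only wells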
CYP2C19 inh: human CYP2C19 inhibition | P33261 | CYP2C19 Supersomes, luciferin-H EGE luminescence, 30 min | inhibition, % at 5 µM | 96,000 compounds, 21% hits | AID 778;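 active = CYP2C19 inhibition above a set limit at 5 µM in the primary screen, cut at about 50% in these data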;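 note: plate controls were negative control wells for no effect and 2.5 mM tranylcypromine positive control for full effect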
Numbers without * were called inactive. Rows were chosen to be rich in hits. Some 27% of all compounds tested hit in one or more screens of this group.

For O=C(N/N=C/c1cccc(O)c1)c1csc2ccccc12 the results were sEH act -83.7, CYP2C9 inh -18.6, sEH inh 84.0*, CYP2C19 act 0.9, CYP2C9 act 1.2 and CYP2C19 inh 14.6.
`O=C(COC(=O)C1(c2ccc(Cl)cc2)CCCC1)NC1CCS(=O)(=O)C1` (stereo not drawn) gave sEH act 3.1, CYP2C9 inh 4.0, sEH inh 0.6, CYP2C19 act 0.7, CYP2C9 act 1 and CYP2C19 inh 27.1.
For OC(CSc1c(Cl)cccc1Cl)CN1CCN(c2ccc(F)cc2)CC1 (stereo not drawn) the results were sEH act -2.5, CYP2C9 inh -15.9, sEH inh 4.2, CYP2C19 act 0.6, CYP2C9 act 1.2 and CYP2C19 inh 36.1.
Screening Cc1ccc(N=C2NC(=O)C(CC(=O)O)S2)cc1 (stereo not drawn) returned sEH act -7.3, CYP2C9 inh -8.1, sEH inh 7.2, CYP2C19 act 1.2, CYP2C9 act 1.1 and CYP2C19 inh -15.5.
Screening C=CCn1c(C(CCC(C)C)CC(C)(C)O)n[nH]c1=S (stereo not drawn) returned sEH act -8.3, CYP2C9 inh 23.3, sEH inh 10.4, CYP2C19 act 0.3, CYP2C9 act 0.8 and CYP2C19 inh 73.3*.
For CC(C)(C)c1nnc(NC(=O)NS(=O)(=O)c2ccccc2)s1 the results were sEH act -4.4, CYP2C9 inh 20.6, sEH inh 5.4, CYP2C19 act 1, CYP2C9 act 0.8 and CYP2C19 inh -3.2.
For COC(=O)c1ccc(OC)c(CSc2nnc(COc3ccc(OC)cc3)o2)c1 the results were CYP2C9 inh 69.1*, CYP2C19 act 0.6, CYP2C9 act 0.3 and CYP2C19 inh 38.4.
For CCC(=O)Oc1ccc(C(=O)Nc2ccc3c(c2)C(=O)N(C2CCCCC2)C3=O)cc1 the results were sEH act -8.6, CYP2C9 inh 57.8*, sEH inh 8.8, CYP2C19 act 0.8, CYP2C9 act 0.4 and CYP2C19 inh 23.6.
CC1(C)CC(=O)C2=C(C1)c1c(ccc3ccccc13)NC2c1ccc(Br)o1 (stereo not drawn) was read as sEH act -4.3, CYP2C9 inh 96.3*, sEH inh 4.5, CYP2C19 act 0.3, CYP2C9 act 0 and CYP2C19 inh 74.9*.
`Cc1cc2oc(=O)cc(COC(=O)c3n[nH]c4ccccc34)c2cc1C` gave sEH act -2.4, CYP2C9 inh 76.3*, sEH inh 5.0, CYP2C19 act 0.9, CYP2C9 act 0.2 and CYP2C19 inh 13.6.
Screening O=S(=O)(N/N=C1/CC(c2ccccc2)Oc2ccccc21)c1ccc(Br)cc1 (stereo not drawn) returned sEH act 10.6, CYP2C9 inh 64.7*, sEH inh -9.0, CYP2C19 act 0.7, CYP2C9 act 0.4 and CYP2C19 inh 27.3.
`CCOc1ccccc1N(CC(=O)Nc1ccccc1C(=O)O)S(C)(=O)=O` gave sEH act 2.8, CYP2C9 inh 97.0*, sEH inh -4.8, CYP2C19 act 1, CYP2C9 act 0 and CYP2C19 inh -1.8.
Screening O=C(Nc1ccc(Br)cc1)c1cccnc1N1CCCCC1 returned sEH act -11.6, CYP2C9 inh 85.5*, sEH inh 11.9, CYP2C19 act 0.6, CYP2C9 act 0.1 and CYP2C19 inh 37.3.
Screening CCOc1ccc(CNc2ncnc(N)n2)cc1 returned sEH act 7.9, CYP2C9 inh -0.8, sEH inh -10.5, CYP2C19 act 1, CYP2C9 act 1 and CYP2C19 inh -2.1.
Screening O=C(CSc1nnc(CNC(=O)c2c(F)cccc2Cl)o1)c1ccccc1 returned sEH act -6.2 and sEH inh 8.3.
For COC(=O)c1ccc(CSc2ncnc3c2nnn3-c2ccc(F)cc2)o1 the results were sEH act -8.5, CYP2C9 inh 4.8, sEH inh 12.1, CYP2C19 act 0.9, CYP2C9 act 1 and CYP2C19 inh 9.2.
`Cc1nc2nc(Cc3ccccc3)[nH]n2c(=O)c1Cc1ccccc1` gave sEH act 8.1, CYP2C9 inh -1.4, sEH inh -10.4, CYP2C19 act 1.1, CYP2C9 act 1 and CYP2C19 inh -13.1.
`c1ccc(Nc2nc(N3CCOCC3)nc(N3CCOCC3)n2)cc1` gave sEH act 2.1, CYP2C9 inh 35.4, sEH inh -1.7, CYP2C19 act 0.6, CYP2C9 act 0.6 and CYP2C19 inh 40.1.
Screening Cc1cc2ncn(C(=O)N3CCOCC3)c2cc1C returned sEH act -2.2, CYP2C9 inh -4.6, sEH inh 5.1, CYP2C19 act 1, CYP2C9 act 1 and CYP2C19 inh -2.9.
Screening Cc1csc(NC(=O)CSc2nnc(-c3ccncc3)n2C)n1 returned sEH act 4.3, CYP2C9 inh 47.7, sEH inh -5.4, CYP2C19 act 0.6, CYP2C9 act 0.5 and CYP2C19 inh 40.2.
For CC(C)Cn1c(=O)c2c(c3ccccc31)OC(C)C(=O)N2 (stereo not drawn) the results were sEH act 0.1 and sEH inh 2.5.
For COc1ccc(OCCCc2c(C)n[nH]c2C)cc1 the results were sEH act 8.5, CYP2C9 inh 68.6*, sEH inh -7.5, CYP2C19 act 0.2, CYP2C9 act 0.3 and CYP2C19 inh 84.8*.
For Cc1ccc(OCC(=O)Nc2ccc(-c3nc4ncccc4o3)cc2)c(C)c1 the results were sEH act -30.6, CYP2C9 inh 46.1, sEH inh 30.9, CYP2C19 act 0.4, CYP2C9 act 0.5 and CYP2C19 inh 63.0*.
CCCOc1ccc(N2C(=O)C3ON(c4ccccc4)C(c4ccc(O)c(OC)c4)C3C2=O)cc1 (stereo not drawn) was read as sEH act 0.0, CYP2C9 inh 45.5, sEH inh 1.4, CYP2C19 act 0.7, CYP2C9 act 0.5 and CYP2C19 inh 33.4.
`CCCCn1c(=O)[nH]c2ccccc21` gave sEH act 14.0, CYP2C9 inh 0.7, sEH inh -11.5, CYP2C19 act 0.7, CYP2C9 act 1 and CYP2C19 inh 29.0.
`CCn1c(SCc2nc3ccccc3[nH]2)nnc1-c1cccs1` gave sEH act 2.0, CYP2C9 inh 32.8, sEH inh -2.4, CYP2C19 act 0, CYP2C9 act 0.7 and CYP2C19 inh 99.4*.
For CCN(CC)S(=O)(=O)c1cccc(-c2nnc(SCC(=O)NCCC3=CCCCC3)n2N)c1 the results were CYP2C9 inh 38.2, CYP2C19 act 0.8, CYP2C9 act 0.6 and CYP2C19 inh 17.7.
`O=C(O)CSc1nnc(-c2ccncc2)n1Cc1ccccc1` gave sEH act -2.2, CYP2C9 inh 45.7, sEH inh 0.5, CYP2C19 act 0.9, CYP2C9 act 0.5 and CYP2C19 inh 8.1.
For COC(=O)C(Cc1ccc(O)cc1)NC(=O)c1ccccc1OC (stereo not drawn) the results were CYP2C9 inh -127.8, CYP2C19 act 0.5, CYP2C9 act 2.3* and CYP2C19 inh 52.7*.
`O=C(Cc1ccc(S(=O)(=O)N2CCCC2)s1)Nc1nc2c(s1)CCCC2` gave sEH act -21.9, CYP2C9 inh 30.1, sEH inh 20.9, CYP2C19 act 0.8, CYP2C9 act 0.7 and CYP2C19 inh 23.0.
For CCCN1C(=O)C(O)(C2CC(=O)CC(C)(C)O2)c2ccccc21 (stereo not drawn) the results were sEH act 6.9, CYP2C9 inh -30.2, sEH inh -7.6, CYP2C19 act 0.8, CYP2C9 act 1.3 and CYP2C19 inh 15.0.
`CC(C)Cc1cc(C(=O)Nc2c(F)cc(F)cc2Br)no1` gave sEH act 10.4, CYP2C9 inh 1.5, sEH inh -10.7, CYP2C19 act 0.3, CYP2C9 act 1 and CYP2C19 inh 68.4*.
